Legend:
Format in all cases: functional
[1] = target: Solute carrier family 2, facilitated glucose transporter member 1 (Homo sapiens) (UniProt P11166); assay: ST_JUDE_LEISH: Cytotoxicity at 2uM final concentration against transgenic Leishmania Mexicana promastigotes LmGLUT1 that are glucose transport deficient and complemented with the human glucose transporter GLUT1. Activity is measured by DNA content using SYBR green in vitro
[2] = target: Hexose transporter 1 (Plasmodium falciparum) (UniProt O97467); assay: ST_JUDE_LEISH: Cytotoxicity at 2uM final concentration against transgenic Leishmania Mexicana promastigotes LmPfHT that are glucose transport deficient and complemented with the Plasmodium falciparum hexose transporter. Activity is measured by DNA content using SYBR green in vitro
[3] = target: Glucose transporter (Leishmania mexicana) (UniProt O61059); assay: ST_JUDE_LEISH: Cytotoxicity at 2uM final concentration against transgenic Leishmania Mexicana promastigotes LmGT2 that are glucose transport deficient and complemented with the L. Mexicana glucose transporter 2. Activity is measured by DNA content using SYBR green in vitro

Sequence of Solute carrier family 2, facilitated glucose transporter member 1 (Homo sapiens) (P11166 whole entry): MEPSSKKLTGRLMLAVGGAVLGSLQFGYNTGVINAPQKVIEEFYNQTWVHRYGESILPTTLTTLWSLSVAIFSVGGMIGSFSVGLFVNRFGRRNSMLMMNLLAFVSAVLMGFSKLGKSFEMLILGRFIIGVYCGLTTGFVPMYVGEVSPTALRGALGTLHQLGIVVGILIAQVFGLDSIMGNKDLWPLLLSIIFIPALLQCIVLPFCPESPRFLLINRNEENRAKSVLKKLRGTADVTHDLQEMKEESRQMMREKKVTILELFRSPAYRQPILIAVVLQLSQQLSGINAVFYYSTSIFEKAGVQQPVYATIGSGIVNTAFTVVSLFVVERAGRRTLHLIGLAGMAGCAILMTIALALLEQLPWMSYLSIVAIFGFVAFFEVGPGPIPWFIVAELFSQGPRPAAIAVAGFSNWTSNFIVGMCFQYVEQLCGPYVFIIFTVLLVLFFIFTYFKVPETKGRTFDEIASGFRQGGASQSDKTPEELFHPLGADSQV

Compound | inhibition [1] [%] | inhibition [2] [%] | inhibition [3] [%]
CCOc1cc(C(C)C)ccc1N1CCN(CCCCNC(=O)c2ccc(NC(=O)c3ccc(Cl)cc3)cc2)CC1 | 4.38 | 2.39 | 2.86
c1cc(CN2CCN(c3ccncc3)CC2)cc(-c2cccc(-c3nc4ccccc4[nH]3)c2)c1 | 2.65 | 2.34 | 1.32
Cc1cc(N)cc2nc(-c3ccc(N)cc3)[nH]c12 | 3.09 | 2.43 | 1.68
C[C@@H](Oc1cc(-n2cnc3ccc(OCC4CCN(S(C)(=O)=O)CC4)cc32)sc1C(N)=O)c1ccccc1C(F)(F)F | 11.6 | 9.1 | 4.63
O=c1cc(NCCCNC2CCOc3c(Cl)cc(Cl)cc32)[nH]c2ccccc12 (stereo unspecified) | 1.09 | 2.42 | 1.28
Cc1nc(-c2nc(N3CCOCC3)ncc2-c2ccsc2)sc1C | -1.47 | -0.4 | 1.4
Cc1cc(NC(=O)Nc2ccc(C(C)(C)C)cc2)c2ccccc2n1 | 1.18 | 3.8 | -3.31
Nc1nc(N)c2c(ccc3ccccc32)n1 | 14.7 | 28.9 | 19
Clc1cc(Br)ccc1-c1ccc(CNCC2CCNCC2)o1 | 0.75 | -0.1 | 1.69
CC(C)(C)NS(=O)(=O)c1cc(C(=O)N2CCC(CCN3CCC(O)(c4cccc(C(F)(F)F)c4)CC3)(c3cccc(F)c3)CC2)c(Cl)cc1F | 1.73 | 1.52 | -0.37
CC(C)C(NC(=O)c1c(F)cccc1F)C(=O)Nc1ccc(Cc2nc3ccccc3s2)cc1 (stereo unspecified) | -1.47 | 2.55 | 1.42
Cc1cc(N[C@@H](Cc2ccccc2)C(=O)NCc2cccs2)nc(NCCc2ccccn2)n1 | 6.58 | 3.27 | 1.45
